Measurements: a collection of fitness landscapes (doi:10.1016/j.celrep.2020.107928)
The full ranking holds about 81,000 sequences; the median of “one-hybrid fitness for binding NBS DNA” is about -0.1, and the highest 2% start at about 0.36. Many of the other results were omitted from the sample, so the highest values are more common in it than they were.

B1: Caulobacter ParB omega fusion; a variant is named by its letters at X, in order, B8GW30 (parent)
chain: MESVVVGEPGMSEGRRGLGRGLSALLGEVDAAPAQAPGEQLGGSREAPIEILQRNPDQPRRTFREEDLEDLSNSIREKGVLQPILVRPSPDTAGEYQIVAGERAWRAAQRAGLKTVPIMVRELDDLAVLEIGIIENVQRADLNVLEEALSYKVLMEKFERTQENIAQTIGKSXSHVANXMRLLXLPDEVQSYLVSGELTAXHARAIAAAADPVALAKQIIEGGLSVRETEALARKAPNLSAGKSKGGRPPRVKDTDTQALESDLSSVLGLDVSIDHRGSTGTLTITYATLEQLDDLCNRLTRGI

Variants of: B1
Experiment: one-hybrid fitness for binding NBS DNA (the Noc-binding site; scaled: cognate 1, non-cognate 0); higher = stronger binding
Conditions: with NBS DNA site
Procedure, shortened: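 Fitness here means the log change in variant-to-wild-type read ratio between plasmids sequenced before and after selection. That scale was set so cognate equals 1 and non-cognate equals 0. The selection was a bacterial one-hybrid screen of Caulobacter ParB libraries, four specificity codons randomised, in E. coli USO carrying a HIS3 reporter with the site 19 bp from the promoter, grown 48 hours at 37°C on M9-minus-histidine with 0.1 mM IPTG and 5 mM 3-AT.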

Variant | one-hybrid fitness for binding NBS DNA
GRAP | ≤ 0.2
MVHG | ≤ 0.2
SQHN | ≤ 0.2
DRTT | ≤ 0.2
QKTP | ≤ 0.2
QKTT | 0.56
QATH | ≤ 0.2
QRTT | 0.759
QATD | ≤ 0.2
QTTT | 0.603
QTTG | ≤ 0.2
QNTT | ≤ 0.2
QKTM | ≤ 0.2
QTTY | 0.301
QATT | 0.379
ERNT | ≤ 0.2
SKLS | ≤ 0.2
CYAV | ≤ 0.2
RIEC | ≤ 0.2
GTHW | ≤ 0.2
QHTY | ≤ 0.2
QHTT | 0.412
QHTM | ≤ 0.2

Variant | one-hybrid fitness for binding NBS DNA
KWAC | ≤ 0.2
TYFR | ≤ 0.2
RRYI | ≤ 0.2
RRKI | 0.607
RREI | ≤ 0.2
RRVI | ≤ 0.2
RRRI | 0.451
RCKI | ≤ 0.2
VLSD | ≤ 0.2
DRYG | ≤ 0.2
SACR | ≤ 0.2
CRNI | ≤ 0.2
ARTS | ≤ 0.2
DRFT | ≤ 0.2
KRAH | ≤ 0.2
KRAT | 0.572
KCAT | ≤ 0.2
NRFT | ≤ 0.2
KRFT | 0.565
ERLC | ≤ 0.2
DGPR | ≤ 0.2
QTLT | 0.527
QMWT | 0.36

Variant | one-hybrid fitness for binding NBS DNA
QMCT | 0.339
QMET | 0.295
QMRT | 0.79
QTLK | ≤ 0.2
DMRT | ≤ 0.2
QMHG | ≤ 0.2
QMYT | 0.436
QMHT | 0.497
QMHQ | ≤ 0.2
KGMW | ≤ 0.2
IVAT | ≤ 0.2
PGEM | ≤ 0.2
MPVM | ≤ 0.2
GHRC | ≤ 0.2
NPHC | ≤ 0.2
QSLT | 0.327
QMST | 0.457
QMAT | 0.505
QMSF | ≤ 0.2
QMSG | ≤ 0.2
QPLT | ≤ 0.2
QMAF | ≤ 0.2
QMAG | ≤ 0.2

Variant | one-hybrid fitness for binding NBS DNA
QCLT | 0.487
QMNT | 0.52
QMDT | 0.345
QMND | ≤ 0.2
CHMT | ≤ 0.2
EHDV | ≤ 0.2
SSEQ | ≤ 0.2
GTKR | 0.255
RILE | ≤ 0.2
RWLC | ≤ 0.2
ADHS | ≤ 0.2
SITC | ≤ 0.2
TCAG | ≤ 0.2
QMQT | 0.392
QMQY | 0.223
QMLT | 0.395
QMLN | ≤ 0.2
QMPT | 0.312
QMIT | 0.402
QMGT | 0.447
QMLP | ≤ 0.2
QMGL | ≤ 0.2
QMQF | ≤ 0.2

Variant | one-hybrid fitness for binding NBS DNA
QMIN | ≤ 0.2
QMGM | ≤ 0.2
HGKF | ≤ 0.2
ARGT | ≤ 0.2
PESN | ≤ 0.2
MRTC | ≤ 0.2
LKVF | ≤ 0.2
YDRK | ≤ 0.2
EANW | ≤ 0.2
QMSS | 0.376
QHSS | 0.37
QSSS | 0.353
QTSN | 0.221
QCSS | 0.449
QMSH | ≤ 0.2
QTSS | 0.522
QTSP | ≤ 0.2
QHSP | ≤ 0.2
QPSS | ≤ 0.2
QMSP | ≤ 0.2
QHSH | ≤ 0.2
NGMI | ≤ 0.2
PSRF | ≤ 0.2

Variant | one-hybrid fitness for binding NBS DNA
GSQF | ≤ 0.2
RLMM | ≤ 0.2
HSIS | ≤ 0.2
RMIR | 0.253
RMSR | 0.468
RMQR | 0.411
RMYR | 0.424
RMRR | 0.736
RMQG | ≤ 0.2
RMRP | ≤ 0.2
RMSP | ≤ 0.2
RMQF | ≤ 0.2
RMPR | ≤ 0.2
RMSN | ≤ 0.2
RMWR | 0.289
RYMW | ≤ 0.2
MSPG | ≤ 0.2
AAPF | ≤ 0.2
KVSV | ≤ 0.2
SDKS | ≤ 0.2
WSYG | ≤ 0.2
SPGT | ≤ 0.2
PNYD | ≤ 0.2

Variant | one-hybrid fitness for binding NBS DNA
KQNC | ≤ 0.2
VKNL | ≤ 0.2
FTGV | ≤ 0.2
QSPF | ≤ 0.2
TTVG | ≤ 0.2
GWPD | ≤ 0.2
RMHF | ≤ 0.2
RMHR | 0.503
RMLN | ≤ 0.2
RMLS | 0.309
RMGR | 0.479
RMHM | ≤ 0.2
RMGH | ≤ 0.2
RMGN | ≤ 0.2
RMLR | 0.431
RMAD | ≤ 0.2
RMAR | 0.46
RMFR | 0.348
